# Data published in PubChem BioAssay (NCI).
# This is part of a sample that, as a whole, favours compounds with a hit. Of some 83,000 tested, about 20% had one in any assay.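 Negative percent growth values reflect cell death: -40 means 40% of the cells present at the start died, and -100 means all died.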 Active and inactive are the calls of the source. Rule for the calls: active = growth percent below 10; inactive = the rest.
# Test system: HL-60(TB) leukemia
# Experiment: NCI-60 one-dose screen, 48 h (100 = growth as untreated, 0 = no growth, -100 = all killed)
# Details: 10 µM unless noted
row,SMILES,growth
1,Cc1ccccc1NC(=O)c1sc2nc3c(cc2c1N)C(=O)CCC3,36% (inactive)
2,COc1ccc(-c2nc(-c3nc4cc(Cl)c(Cl)cc4[nH]3)c3ccccn23)cc1,99.9% (inactive)
3,CCCCCCCC/C=C\CCCCCCCCOc1cccc(CC(=O)NCC[N+]2(C)CCCCC2)c1,28% (inactive)
4,O=C(CCCCl)NNc1nccc(Nc2ccc(S(=O)(=O)Nc3ccncc3)cc2)n1,127% (inactive)
5,Nc1nonc1-c1nc2ccccc2n1CC(=O)Nc1ccc2c(c1)COC2=O,100% (inactive)
6,C=C1CC2(OC1=O)C(=O)N(CCCN1C(=O)C3(CC(=C)C(=O)O3)c3ccccc31)c1ccccc12 (stereo unspecified),-26.5% (active)
7,Cc1ccc2oc(=O)cc(-c3sc(N4CCCCC4)nc3-c3ccccc3)c2c1,95% (inactive)
8,C=C(C)[C@@H]1CC[C@]2(C(=O)NCCCN(CCC#N)CCC#N)CC[C@]3(C)[C@H](CC[C@@H]4[C@@]5(C)CCC(=O)C(C)(C)[C@@H]5CC[C@]43C)[C@@H]12,100% (inactive)
9,Cc1nc2sc(C(=O)Nc3ccccc3)c(N)c2cc1C(=O)c1ccc(C(F)(F)F)cc1,99.3% (inactive)
10,CC(C)(C)c1ccc(NS(=O)(=O)c2ccc3nc(NC(=O)c4cnccn4)[nH]c3c2)cc1,-21.9% (active)
11,CNC(=O)c1cc(Oc2ccc3c(c2)sc2nc(-c4ccc(Cl)c(C(F)(F)F)c4)cn23)ccn1,35.8% (inactive)
12,N#C/C(=C\c1c(-c2ccccc2)[nH]c2ccccc12)S(=O)(=O)c1ccccc1,-4.39% (active)
13,Nc1nc(N)c2c(n1)NC(c1cccc(Nc3ccnc4cc(C(F)(F)F)ccc34)c1)CC(c1ccc3c(c1)OCO3)=N2 (stereo unspecified),76.5% (inactive)
14,COc1ccc(Cn2cc3c(c2-c2ccccc2)CCc2cnoc2-3)cc1,4.48% (active)
15,O=C(CN1CCN(c2cc3c(cc2F)c(=O)c(C(=O)O)cn3C2CC2)CC1)Nc1ccc(C(=O)/C=C/c2ccccc2)cc1,40.9% (inactive)
16,Cc1ccc(Nc2ccc(Nc3ccc(C)cc3)c3c2C(=O)c2cccc(O)c2C3=O)cc1,94.3% (inactive)
17,NC(N)=N/N=C\c1ccc(OCc2ccccc2)cc1,43.1% (inactive)
18,C=CCOC(=O)Nc1cccn([C@H](Cc2ccccc2)C(=O)NCCC(C)C)c1=O,95.1% (inactive)
19,Cn1cc(-c2csc(-c3cn(C)c4ccc(Br)cc34)n2)c2cnccc21,-58.4% (active)
20,CC(C)CCN(CCC(C)C)CC(=O)Nc1ccc(S(=O)(=O)c2ccc(NC(=O)CN(CCC(C)C)CCC(C)C)cc2)cc1,19.1% (inactive)
21,CCCCCCCCCCCC1=NC(C)(C)CN1CC(C)O (stereo unspecified),-15.1% (active)
22,CC[C@]1(O)C[C@@H]2CN(CCc3c([nH]c4ccccc34)[C@@](C(=O)OC)(c3cc4c(cc3OC)N(C)[C@H]3[C@@](O)(C(=O)OC)[C@H](OC(=O)CCCBr)[C@]5(CC)C=CCN6CC[C@]43[C@@H]65)C2)C1,-21.2% (active)
23,O=C(O)c1ccc(P(=O)(O)O)c([N+](=O)[O-])c1,100% (inactive)
24,COc1ccc(C2=NN(C(C)=O)C(c3c(C)nn(-c4ccccc4)c3N3CCOCC3)C2)cc1 (stereo unspecified),101% (inactive)
25,COc1cc(OC)c(C(=O)/C=C/c2cccc(OC(C)=O)c2)cc1CC=C(C)C,8.14% (active)
26,c1ccc2cc(Cn3c[n+](Cc4ccc5ccccc5c4)c4ccccc43)ccc2c1,-66.3% (active)
